Measurements from PubChem BioAssay AID1159580 (chemical genetic matrix, 2015).
“And” between values parts separate entries of the source, which are not always exact repeats. Equal entries are not always repeated. The campaign covered roughly 5,500 compounds. About 2,000 (36%) were called active. Not shown: some 18% with an inconclusive outcome. No stated cut-off is given here; in the data, active means normalized growth mostly below about 0.91 (no sharp cut-off); inconclusive means no clear call, values can overlap the other calls; inactive means mostly above about 0.92. Some of the results follow.

Test: chemical genetic growth profiling, strain panel (AID 1159580);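 further: tested at 20 µM; growth read once vehicle control cultures reached saturation at 30 °C; 1 = growth at the plate median or of vehicle wells; lower values mean less growth of the strain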
Settings: S. cerevisiae deletion strains, growth OD

Measured: normalized growth

C=C(C)C1CNC(C(=O)O)C1CC(=O)O (stereo unspecified)
inactive: locus YAL013W, strain DEP1, hits give low values 1.01 | locus YAL021C, strain ccr4, hits give low values 0.995 | locus YAL026C, strain drs2, hits give low values 0.996 | locus YAL030W, strain snc1, hits give low values 0.99 | locus YBL061C, strain skt5, hits give low values 0.992 | locus YBR009C, strain hhf1, hits give low values 0.987 | locus YBR021W, strain FUR4, hits give low values 0.986 | locus YBR023C, strain chs3, hits give low values 0.987 | locus YBR171W, strain sec66, hits give low values 0.986 | locus YBR229C, strain ROT2, hits give low values 1.01 | locus YBR231C, strain swc5, hits give low values 1 | locus YBR279W, strain paf1, hits give low values 0.997 | locus YCL011C, strain gbp2, hits give low values 0.985 | locus YCL016C, strain dcc1, hits give low values 0.998 | locus YCL029C, strain bik1, hits give low values 1.03 | locus YCL061C, strain MRC1, hits give low values 0.999 | locus YCL069W, strain vba3, hits give low values 0.995 | locus YCR088W, strain abp1, hits give low values 0.988 | locus YDL005C, strain med2, hits give low values 0.984 | locus YDL035C, strain GPR1, hits give low values 1.03 | locus YDL040C, strain nat1, hits give low values 0.986 | locus YDL074C, strain BRE1, hits give low values 1.03 | locus YDL101C, strain DUN1, hits give low values 1.02 | locus YDL185W, strain tfp1, hits give low values 1.04 | locus YDL192W, strain arf1, hits give low values 1.02 | locus YDR001C, strain nth1, hits give low values 0.99 | locus YDR069C, strain doa4, hits give low values 0.981 | locus YDR101C, strain arx1, hits give low values 1.01 | locus YDR137W, strain rgp1, hits give low values 0.972 | locus YDR150W, strain NUM1, hits give low values 1.01 | locus YDR159W, strain sac3, hits give low values 0.985 | locus YDR162C, strain NBP2, hits give low values 1.05 | locus YDR195W, strain ref2 0.967 | locus YDR297W, strain sur2, hits give low values 0.993 | locus YDR318W, strain mcm21, hits give low values 1.01 | locus YDR334W, strain swr1, hits give low values 0.992 | locus YDR335W, strain msn5, hits give low values 0.994 | locus YDR388W, hits give low values 1.01 | locus YDR392W, strain spt3, hits give low values 0.947 | locus YDR502C, strain sam2, hits give low values 1.03 | locus YEL003W, strain gim4, hits give low values 0.999 | locus YEL037C, strain rad23, hits give low values 0.988 | locus YEL061C, strain CIN8 (second series), hits give low values 0.986 | locus YEL061C, strain CIN8, hits give low values 1 | locus YER015W, strain faa2, hits give low values 0.993 | locus YER016W, strain bim1, hits give low values 0.978 | locus YER110C, hits give low values 1.02 | locus YER111C, strain swi4, hits give low values 0.996 | locus YER155C, strain BEM2 (second series), hits give low values 0.989 | locus YER155C, strain BEM2, hits give low values 0.99 | locus YER167W, strain BCK2, hits give low values 1.01 | locus YFR010W, strain ubp6, hits give low values 0.996 | locus YGL078C, strain dbp3, hits give low values 1.02 | locus YGL086W, strain mad1, hits give low values 1.02 | locus YGL167C, strain pmr1, hits give low values 0.996 | locus YGL173C, strain kem1, hits give low values 0.983 | locus YGL227W, strain vid30, hits give low values 0.989 | locus YGL240W, strain doc1, hits give low values 1.01 | locus YGL248W, strain PDE1, hits give low values 1.01 | locus YGL253W, strain hxk2, hits give low values 1 | locus YGR135W, strain pre9, hits give low values 1.03 | locus YGR252W, strain gcn5, hits give low values 1.07 | locus YHR013C, strain ard1, hits give low values 0.984 | locus YHR027C, strain rpn1, hits give low values 0.989 | locus YHR030C, strain SLT2, hits give low values 1.01 and 0.998 | locus YHR079C, strain IRE1 (second series), hits give low values 1.02 | locus YHR079C, strain IRE1, hits give low values 0.987 | locus YHR094C, strain hxt1, hits give low values 1.03 | locus YHR129C, strain ARP1, hits give low values 1.02 | locus YHR142W, strain chs7, hits give low values 0.988 | locus YHR200W, strain rpn10, hits give low values 1.01 | locus YIL066C, strain RNR3, hits give low values 1.04 | locus YIL073C, strain SPO22, hits give low values 1.07 | locus YIL125W, strain kgd1, hits give low values 1.02 | locus YIR030C, strain dcg1, hits give low values 1.02 | locus YJL092W, strain hpr5, hits give low values 0.989 | locus YJL095W, strain BCK1 (second series), hits give low values 0.99 | locus YJL095W, strain BCK1, hits give low values 1.05 and 0.992 | locus YJL115W, strain asf1, hits give low values 0.98 | locus YJL129C, strain trk1, hits give low values 1 | locus YJL134W, strain LCB3, hits give low values 1.01 | locus YJL154C, strain vps35, hits give low values 0.99 | locus YJL164C, strain tpk1, hits give low values 0.999 | locus YJL166W, strain qcr8, hits give low values 0.996 | locus YJL168C, strain set2, hits give low values 1.01 | locus YJL187C, strain SWE1 (second series), hits give low values 1.03 | locus YJL187C, strain SWE1, hits give low values 0.998 | locus YJR043C, strain POL32, hits give low values 1.02 | locus YJR066W, strain TOR1, hits give low values 0.931 | locus YJR075W, strain HOC1, hits give low values 1.03 | locus YKL009W, strain mrt4, hits give low values 1.03 | locus YKL068W, hits give low values 1.02 | locus YKL085W, strain MDH1 (second series), hits give low values 1.01 | locus YKL085W, strain MDH1, hits give low values 1.01 | locus YKL160W, strain elf1, hits give low values 1 | locus YKR001C, strain vps1, hits give low values 1.03 | locus YKR026C, strain gcn3, hits give low values 0.971 | locus YKR091W, strain srl3, hits give low values 0.999 | locus YLL001W, strain dnm1, hits give low values 0.994 | locus YLL026W, hits give low values 1 | locus YLL041C, strain sdh2, hits give low values 0.996 | locus YLR027C, strain aat2, hits give low values 0.992 | locus YLR039C, strain RIC1, hits give low values 1.11 | locus YLR058C, strain SHM2, hits give low values 1.02 | locus YLR102C, strain apc9, hits give low values 1.01 | locus YLR113W, strain HOG1, hits give low values 0.987 | locus YLR221C, strain rsa3, hits give low values 0.998 | locus YLR258W, strain gsy2, hits give low values 0.988 | locus YLR262C, strain YPT6 (second series), hits give low values 0.991 | locus YLR262C, strain YPT6, hits give low values 1.09 | locus YLR268W, strain sec22, hits give low values 1.02 | locus YLR320W, strain mms22, hits give low values 0.991 | locus YLR330W, strain CHS5, hits give low values 1.01 | locus YLR342W, strain FKS1 (second series), hits give low values 1.04 | locus YLR342W, strain FKS1, hits give low values 0.987 | locus YLR357W, strain rsc2, hits give low values 0.975 | locus YLR370C, strain arc18, hits give low values 0.986 | locus YLR371W, strain rom2, hits give low values 0.995 | locus YLR384C, strain iki3, hits give low values 0.97 | locus YLR418C, strain cdc73, hits give low values 1.03 | locus YML016C, strain PPZ1, hits give low values 1.02 | locus YML032C, strain rad52, hits give low values 1.03 | locus YML120C, strain ndi1, hits give low values 1 | locus YML124C, strain tub3, hits give low values 1.02 | locus YMR058W, strain fet3, hits give low values 0.993 | locus YMR078C, strain ctf18, hits give low values 1.03 | locus YMR125W, strain sto1, hits give low values 0.97 | locus YMR129W, hits give low values 1 | locus YMR205C, strain PFK2, hits give low values 0.962 | locus YMR223W, strain ubp8, hits give low values 1.02 | locus YMR231W, strain pep5, hits give low values 0.989 | locus YMR307W, strain GAS1, hits give low values 1.07 | locus YNL067W, strain RPL9B, hits give low values 1.02 | locus YNL071W, strain lat1, hits give low values 0.999 | locus YNL153C, strain GIM3, hits give low values 1.02 | locus YNL183C, strain NPR1, hits give low values 0.909 | locus YNL209W, strain ssb2, hits give low values 0.991 | locus YNL233W, strain BNI4, hits give low values 1.03 | locus YNL248C, strain rpa49, hits give low values 1.01 | locus YNL250W, strain rad50, hits give low values 1.03 | locus YNL271C, strain bni1, hits give low values 1.02 | locus YNL298W, strain CLA4, hits give low values 1.02 | locus YNL307C, strain MCK1, hits give low values 1.02 | locus YNL322C, strain KRE1 (second series), hits give low values 0.991 | locus YNL322C, strain KRE1, hits give low values 1 | locus YNR049C, strain mso1, hits give low values 0.986 | locus YNR052C, strain pop2, hits give low values 1.01 | locus YOL006C, strain TOP1, hits give low values 1.14 | locus YOL012C, strain htz1 0.909 | locus YOL147C, strain pex11, hits give low values 1.01 | locus YOR001W, strain rrp6, hits give low values 1.01 | locus YOR061W, strain CKA2, hits give low values 1.01 | locus YOR069W, strain VPS5, hits give low values 1.01 | locus YOR070C, strain gyp1, hits give low values 0.985 | locus YOR080W, strain dia2, hits give low values 0.983 | locus YOR083W, strain WHI5, hits give low values 1 | locus YOR106W, strain vam3, hits give low values 1.02 | locus YOR136W, strain idh2, hits give low values 1.02 | locus YOR144C, strain elg1, hits give low values 1 | locus YOR184W, strain ser1, hits give low values 1.02 | locus YOR231W, strain MKK1, hits give low values 0.992 | locus YOR265W, strain rbl2, hits give low values 0.994 | locus YOR270C, strain vph1, hits give low values 1.02 | locus YOR290C, strain snf2, hits give low values 1 | locus YOR316C, strain cot1, hits give low values 1 | locus YPL051W, strain arl3, hits give low values 0.998 | locus YPL055C, strain LGE1, hits give low values 1.03 | locus YPL078C, strain atp4, hits give low values 1.01 | locus YPL106C, strain sse1, hits give low values 0.978 | locus YPL240C, strain hsp82, hits give low values 0.997 | locus YPL256C, strain CLN2, hits give low values 0.977 | locus YPR119W, strain clb2, hits give low values 1 | locus YPR141C, strain kar3, hits give low values 1.03 | locus YPR163C, strain tif3, hits give low values 1.02 | locus YPR167C, strain met16, hits give low values 1.02 | strain wtn01, hits give low values 1.02
